Values joined by “and” are separate entries in the source; they are usually repeats but may differ in a detail not shown here. Equal values may be shown once. About 83,000 compounds went through this panel and 20% of them were active in at least one assay; those are over-represented in the sample as a whole.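 Method: cells in 96-well plates; compound added at one concentration; 48 h incubation; percent growth measured; values under 10 scored active.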 Active and inactive are the calls of the source.

Test systems include HCT-15 colon; HT29 colon; SNB-75 CNS; SNB-19 CNS; U251 CNS; PC-3 prostate; SK-MEL-5 melanoma; UACC-62 melanoma; LOX IMVI melanoma; SK-MEL-28 melanoma; SK-MEL-2 melanoma; EKVX NSCLC; SN12C renal; UO-31 renal; TK-10 renal; ACHN renal; CAKI-1 renal; A498 renal; CCRF-CEM leukemia; MOLT-4 leukemia.
Holding throughout (experiment): NCI-60 one-dose screen, 48 h (100 = growth as untreated, 0 = no growth, -100 = all killed)
Conditions in all cases: 10 µM unless noted

Consider `N#CC(C#N)=C/C=C/c1cccc([N+](=O)[O-])c1`, for which the growth is -6.94% (active) and -31.6% (active) with HCT-15 colon; -19.6% (active) and -39.5% (active) with HT29 colon; 68.2% (inactive) and 11.3% (inactive) with SNB-75 CNS; 51.3% (inactive) and 41.4% (inactive) in the assay with SNB-19 CNS; 10% (inactive) and -22.7% (active) in the assay on U251 CNS; 14.5% (inactive) and 0.0705% (active) in the assay on PC-3 prostate. The growth in the assay with SK-MEL-5 melanoma was 8.16% (active) and -10.6% (active); in the assay on UACC-62 melanoma, -51.7% (active) and -61.6% (active); in the assay with LOX IMVI melanoma it was -29.1% (active) and -78.9% (active); with SK-MEL-28 melanoma, 5.56% (active) and -41.8% (active); in the assay on SK-MEL-2 melanoma, 20.6% (inactive) and -14.1% (active); in the assay with EKVX NSCLC, 45.5% (inactive) and 2.6% (active). Further, the growth was -21.7% (active) and -30.1% (active) with SN12C renal; -16.6% (active) and -82.4% (active) with UO-31 renal; 7.02% (active) and -19.4% (active) with TK-10 renal; -22.1% (active) and -59.7% (active) in the assay on ACHN renal; 10.6% (inactive) and -24.8% (active) in the assay on CAKI-1 renal; 94.4% (inactive) and 2.43% (active) in the assay with A498 renal. Besides, the growth with CCRF-CEM leukemia is 2.18% (active) and 1.1% (active); in the assay on MOLT-4 leukemia it was -1.02% (active) and 3.93% (active).
With `O=C(CN1CCOCC1)N1CCOCC1`, the growth was 111% (inactive) and 98% (inactive) with HCT-15 colon; 91% (inactive) in the assay with HT29 colon; 106% (inactive) and 104% (inactive) in the assay with SNB-75 CNS; 103% (inactive) and 105% (inactive) in the assay on SNB-19 CNS; 107% (inactive) in the assay with U251 CNS; 90.8% (inactive) in the assay with PC-3 prostate. In addition, the growth is 107% (inactive) and 105% (inactive) in the assay on SK-MEL-5 melanoma; 93.9% (inactive) and 96.6% (inactive) in the assay with UACC-62 melanoma; 99.6% (inactive) and 100% (inactive) in the assay on LOX IMVI melanoma; 123% (inactive) and 107% (inactive) in the assay with SK-MEL-28 melanoma; 109% (inactive) in the assay with SK-MEL-2 melanoma; 117% (inactive) and 84% (inactive) in the assay with EKVX NSCLC. Further, the growth with SN12C renal was 95.9% (inactive) and 97.7% (inactive); with UO-31 renal, 68% (inactive) and 80% (inactive); in the assay with TK-10 renal, 96.8% (inactive) and 104% (inactive); in the assay with ACHN renal, 108% (inactive) and 98.9% (inactive); in the assay with CAKI-1 renal, 105% (inactive) and 88.3% (inactive); with A498 renal it was 108% (inactive). The growth is 106% (inactive) in the assay with CCRF-CEM leukemia; 97.9% (inactive) and 103% (inactive) in the assay with MOLT-4 leukemia.
For `Nc1n[nH]c(=S)n1-c1ccc(Cl)cc1`, the growth is 99.3% (inactive) in the assay with HCT-15 colon; 101% (inactive) in the assay with HT29 colon; 82% (inactive) in the assay with SNB-75 CNS; 99.4% (inactive) in the assay on SNB-19 CNS; 98.1% (inactive) in the assay on U251 CNS; 97.1% (inactive) with PC-3 prostate. Further, the growth with SK-MEL-5 melanoma is 105% (inactive); in the assay with UACC-62 melanoma, 96.2% (inactive); in the assay on LOX IMVI melanoma it was 94.6% (inactive); in the assay on SK-MEL-28 melanoma it was 101% (inactive); in the assay on SK-MEL-2 melanoma it was 99.9% (inactive); with EKVX NSCLC, 106% (inactive). Also, the growth in the assay with SN12C renal was 100% (inactive); in the assay on UO-31 renal it was 89% (inactive); in the assay on TK-10 renal it was 92.6% (inactive); in the assay on ACHN renal, 103% (inactive); in the assay with CAKI-1 renal it was 119% (inactive); in the assay with A498 renal, 109% (inactive). Moreover, the growth with CCRF-CEM leukemia is 96.7% (inactive).
For the molecule `ClC/C=C/CSc1ncnc2nc[nH]c12`, the growth in the assay with HCT-15 colon is 104% (inactive) and 99.7% (inactive); with HT29 colon, 98.4% (inactive) and 95.2% (inactive); with SNB-75 CNS, 108% (inactive) and 92.7% (inactive); in the assay with SNB-19 CNS it was 98.6% (inactive) and 102% (inactive); in the assay with U251 CNS, 96.7% (inactive) and 102% (inactive); with PC-3 prostate it was 100% (inactive) and 98.1% (inactive). Further, the growth is 100% (inactive) and 112% (inactive) with SK-MEL-5 melanoma; 99.9% (inactive) and 103% (inactive) with UACC-62 melanoma; 98.7% (inactive) and 97.3% (inactive) with LOX IMVI melanoma; 111% (inactive) and 101% (inactive) in the assay with SK-MEL-28 melanoma; 5.9% (active) and 112% (inactive) with SK-MEL-2 melanoma; 105% (inactive) and 104% (inactive) in the assay on EKVX NSCLC. In addition, the growth with SN12C renal is 105% (inactive) and 100% (inactive); with UO-31 renal, 85.9% (inactive) and 87.1% (inactive); with TK-10 renal it was 108% (inactive); in the assay on ACHN renal, 103% (inactive) and 99.2% (inactive); in the assay with CAKI-1 renal it was 106% (inactive) and 111% (inactive); in the assay on A498 renal, 91.4% (inactive) and 117% (inactive). The growth was 90.7% (inactive) in the assay on CCRF-CEM leukemia; 93.7% (inactive) and 85.3% (inactive) in the assay with MOLT-4 leukemia.
Take `CC1=C[C@H]2c3c(c(O)c(O)c4oc5cc(O)cc(O)c5c(=O)c34)[C@H](c3cc(O)c(O)c4oc5cc(O)cc(O)c5c(=O)c34)[C@H]2C(C)(C)C1`: the growth is 15.4% (inactive) and 3.72% (active) in the assay on HCT-15 colon; -1.98% (active) and -20.8% (active) in the assay on HT29 colon; 24.1% (inactive) and -10.6% (active) in the assay with SNB-75 CNS; 13.3% (inactive) and -11.3% (active) with SNB-19 CNS; 0.997% (active) and -15.3% (active) in the assay with U251 CNS; 14.4% (inactive) and -26.9% (active) in the assay with PC-3 prostate. For the same molecule, the growth with SK-MEL-5 melanoma is -84.2% (active) and -98.1% (active); in the assay with UACC-62 melanoma it was -43.1% (active) and -68.9% (active); with LOX IMVI melanoma, -93.9% (active) and -100% (active); with SK-MEL-28 melanoma, 10.3% (inactive) and -22.8% (active); in the assay on SK-MEL-2 melanoma, -20% (active) and -41.4% (active); with EKVX NSCLC, 21.4% (inactive) and -31.9% (active). For the same molecule, the growth was 9.13% (active) and -8.98% (active) with SN12C renal; -5.69% (active) and -75.2% (active) in the assay on UO-31 renal; 30.1% (inactive) and -5.84% (active) with TK-10 renal; 18.1% (inactive) and -7.12% (active) with ACHN renal; -20.5% (active) and -2.78% (active) in the assay on CAKI-1 renal; -4.52% (active) and -73.5% (active) in the assay with A498 renal. Further, the growth with CCRF-CEM leukemia was 6.01% (active) and -9.45% (active); in the assay on MOLT-4 leukemia, 7.66% (active) and -18.8% (active).
On to `NC(=O)C1CC2C=CC1C2` (centres undefined), for which the growth with HCT-15 colon was 107% (inactive) and 106% (inactive); in the assay on HT29 colon it was 107% (inactive) and 114% (inactive); with SNB-75 CNS it was 87% (inactive) and 93.8% (inactive); in the assay with SNB-19 CNS, 92.1% (inactive); in the assay on U251 CNS, 98.7% (inactive) and 99.8% (inactive); in the assay with PC-3 prostate, 100% (inactive) and 98.4% (inactive). The growth in the assay with SK-MEL-5 melanoma was 99.9% (inactive) and 109% (inactive); in the assay on UACC-62 melanoma, 102% (inactive) and 94.3% (inactive); in the assay with LOX IMVI melanoma, 90.1% (inactive) and 94.2% (inactive); with SK-MEL-28 melanoma, 104% (inactive) and 101% (inactive); with SK-MEL-2 melanoma, 98.6% (inactive) and 112% (inactive); in the assay on EKVX NSCLC it was 102% (inactive) and 94.7% (inactive). For the same molecule, the growth in the assay with SN12C renal is 103% (inactive) and 99.6% (inactive); with UO-31 renal, 100% (inactive) and 86.8% (inactive); in the assay with TK-10 renal, 120% (inactive) and 117% (inactive); in the assay on ACHN renal it was 101% (inactive) and 95.3% (inactive); with CAKI-1 renal, 76.1% (inactive) and 69.2% (inactive); with A498 renal, 112% (inactive) and 89.4% (inactive). For the same molecule, the growth in the assay with CCRF-CEM leukemia is 118% (inactive) and 96.2% (inactive); in the assay with MOLT-4 leukemia it was 103% (inactive) and 102% (inactive).
For the molecule `O=C(CCl)c1ccc2c(c1)Nc1ccccc1S2`, the growth is 85.1% (inactive) and 21.2% (inactive) in the assay with HCT-15 colon; 101% (inactive) and 95.6% (inactive) with HT29 colon; 88.6% (inactive) and 102% (inactive) in the assay on SNB-75 CNS; 99.7% (inactive) and 98% (inactive) in the assay on SNB-19 CNS; 98% (inactive) and 92% (inactive) in the assay with U251 CNS; 92.8% (inactive) and 104% (inactive) in the assay on PC-3 prostate. Further, the growth was 94.1% (inactive) and 99.5% (inactive) with SK-MEL-5 melanoma; 87.5% (inactive) with UACC-62 melanoma; 79.1% (inactive) and 48.2% (inactive) with LOX IMVI melanoma; 106% (inactive) and 115% (inactive) with SK-MEL-28 melanoma; 80.5% (inactive) and 72.5% (inactive) in the assay with SK-MEL-2 melanoma; 98.6% (inactive) in the assay with EKVX NSCLC. Also, the growth was 104% (inactive) and 93.8% (inactive) in the assay on SN12C renal; 97.7% (inactive) and 81% (inactive) with UO-31 renal; 95.5% (inactive) in the assay with TK-10 renal; 104% (inactive) and 92.4% (inactive) with ACHN renal; 98.4% (inactive) in the assay with CAKI-1 renal; 84.1% (inactive) and 77.2% (inactive) in the assay with A498 renal. Moreover, the growth in the assay on CCRF-CEM leukemia was 53.7% (inactive) and 50.5% (inactive); in the assay with MOLT-4 leukemia it was 46.3% (inactive) and 48.5% (inactive).
As for `O=C(N/N=C/c1ccccc1)N/N=C/c1ccccc1`, the growth with HCT-15 colon was 104% (inactive) and 103% (inactive); in the assay with HT29 colon, 109% (inactive) and 105% (inactive); in the assay with SNB-75 CNS, 103% (inactive) and 88% (inactive); in the assay with SNB-19 CNS, 105% (inactive) and 106% (inactive); in the assay on U251 CNS it was 114% (inactive) and 97.8% (inactive); in the assay with PC-3 prostate, 97.7% (inactive). The growth in the assay on SK-MEL-5 melanoma is 106% (inactive) and 94.5% (inactive); with UACC-62 melanoma, 101% (inactive); with LOX IMVI melanoma, 117% (inactive) and 103% (inactive); with SK-MEL-28 melanoma it was 121% (inactive) and 113% (inactive); in the assay on SK-MEL-2 melanoma it was 123% (inactive) and 119% (inactive); in the assay with EKVX NSCLC, 104% (inactive) and 101% (inactive). Also, the growth is 103% (inactive) and 114% (inactive) in the assay on SN12C renal; 92.4% (inactive) and 102% (inactive) with UO-31 renal; 119% (inactive) and 110% (inactive) with TK-10 renal; 109% (inactive) and 111% (inactive) with ACHN renal; 92.2% (inactive) and 114% (inactive) in the assay with CAKI-1 renal; 61.3% (inactive) in the assay with A498 renal. The growth in the assay on CCRF-CEM leukemia was 98.6% (inactive) and 102% (inactive); with MOLT-4 leukemia, 91.8% (inactive) and 113% (inactive).

The values above are taken from PubChem BioAssay (NCI).
